# Measured values: paper PMC5540273 (PLoS ONE, 2017)
# Test system: FLT4
# Settings: concentration: 1 μM, replicates: in singlicate; n = 1
# 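Also: KINOMEscan kinase panel screen.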
row,SMILES,%Inh [%]
1,CCCCc1nn2ncccc2c1-c1ccnc(Nc2ccc(N3CCN(C)CC3)cc2)n1 [GW684941],95.6
2,CC(C)c1nc(-c2cccc(NS(=O)(=O)c3c(F)cccc3F)c2F)c(-c2ccnc(Nc3ccc(N4CCOCC4)nc3)n2)s1 [GSK2008607],99.9
3,NCCCC(NC(=O)c1cc(Br)c(-c2ccnc3[nH]ccc23)s1)c1ccccc1.O=C(O)C(F)(F)F.O=C(O)C(F)(F)F (centres unmarked) [GSK1287544],38
4,CN(C)S(=O)(=O)c1cc(-c2ccc3nccc(-c4cccc(S(N)(=O)=O)c4)c3c2)cnc1N [GSK1669921],1

# Test system: FRK
# Settings: concentration: 1 μM, replicates: in singlicate; n = 1
row,SMILES,%Inh [%]
1,Nc1ncc(-c2cccnc2)c2scc(-c3ccc4c(c3)CCN4C(=O)Cc3ccccc3)c12 [GSK683281],6
2,c1ccc(Oc2ccc(Nc3ccnc4cc(-c5ccc(CNCCN6CCOCC6)o5)ccc34)cc2)nc1 [GW567145],13
3,Cl.Cl.NCC(NCc1ccc(-c2ccnc3[nH]ccc23)s1)c1ccccc1 (centres unmarked) [GSK1321565],0
4,CCn1c(-c2nonc2N)nc2c(C#CC(C)(C)O)nc(OC[C@H](N)c3ccccc3)cc21 [GSK943949],0
5,O=C(Nc1cccc(-c2nn3ncccc3c2-c2ccnc(Nc3ccccc3)n2)c1)c1c(F)cccc1F [GSK198271],89
6,CCS(=O)(=O)c1ccc(OC)c(Nc2nccc(-c3c(-c4cccc(NC(=O)c5c(F)cccc5F)c4)nn4ncccc34)n2)c1 [GSK326180],61
7,C[C@@H](Oc1cc(-n2cnc3cc(-c4ccnc(NCCS(C)(=O)=O)c4)ccc32)sc1C(N)=O)c1ccccc1Cl [GSK907232],18
8,Oc1cc(Nc2ccnc3cc(I)ccc23)ccc1F [GW552771],72
9,Nc1ncc(-c2ccc3nccc(-c4ccncc4)c3c2)cc1S(=O)(=O)N1CCOCC1 [GSK1627798],8
10,Cl.Cl.NCC(C(=O)Nc1cc(Br)c(-c2ccnc3[nH]ccc23)s1)c1ccccc1 (centres unmarked) [GSK1269851],12
11,COc1ccc(Nc2nccc(N3CCC(NC(=O)Nc4cccc(OC)c4)C3)n2)cc1 (centres unmarked) [GSK1379742],8
12,Cc1cccc(NC(=O)Nc2ccc(Oc3ncnc4ccn(C)c34)cc2)c1,10
13,O=C(Nc1ccccc1F)NC1CCN(c2ccnc(Nc3ccc(F)cc3)n2)CC1 [GSK1379800],0
14,COc1cccc(C2=C(Nc3ccc(Cl)c(C(=O)O)c3)C(=O)NC2=O)c1 [SB-390769],32
15,O=c1[nH]cc(-c2ccc(N3CCOCC3)cc2)c2sc(-c3cn[nH]c3)cc12 [GSK2276055],0
16,COc1ccc(Nc2nccc(NCCNC(=O)c3cc4ccccc4s3)n2)cc1 [GSK1379896],0
17,O=C(Nc1cccc(-c2nn3ccccc3c2-c2ccnc(Nc3cccc(C(F)(F)F)c3)n2)c1)c1c(F)cccc1F [GSK292658],72
18,COc1cccc(-c2ccc3c(NC(=O)C4CC4)n[nH]c3n2)c1 [SB-710903],0
19,Cc1cccc(Nc2nc(N[C@H]3CCNC3)ncc2C(N)=O)c1.Cl [GSK2197149],15

row,SMILES,%Inh [%]
1,Fc1ccc(-c2ncn(C3CCNCC3)c2-c2ccnc(Oc3ccc(-c4ccccc4)cc3)n2)cc1 [SB-245391],31
2,O=C(NC1CCN(c2ccnc(Nc3ccc(F)cc3)n2)C1)c1cc2ccccc2s1 (centres unmarked) [GSK1379716],18
3,COc1cccc(C(=O)Nc2cccc(Oc3ccc4nc(NC(=O)C5CC5)cn4n3)c2)c1,94.9
4,Cl.NC(=O)c1cccc(Nc2nccc(Nc3ccc(Oc4c(Cl)cccc4Cl)c(Cl)c3)n2)c1 [GW659009],7
5,O=C(Nc1n[nH]c2cc(-c3ccoc3)ccc12)C1CC1 [SB-738481],0
6,Cl.c1ccc(-c2ccc3c(Nc4ccc5[nH]ccc5c4)ccnc3c2)nc1 [GW440138],17
7,COc1ccc(-c2coc3ccc(-c4nnc(SCc5ccc(OC)c(C(F)(F)F)c5)o4)cc23)cc1,0
8,COc1cc2c(cc1OCCN1CCNCC1)ncc1c3ccc(C#N)cc3[nH]c21,0
9,CN(c1ccc(NC(=O)Nc2cc(C(F)(F)F)ccc2F)cc1)c1ccnc(Nc2ccc(S(N)(=O)=O)cc2)n1 [GW809893],99
10,Cn1cc(-c2ccc3c(c2)CCN3C(=O)Cc2cccc(F)c2)c2c(N)ncnc21 [GSK2603358],0
11,CN(C)Cc1ccc(-c2ccc3c(Nc4ccc(Oc5ccccn5)cc4)ccnc3c2)o1 [GW567148],25
12,c1ccc(-c2n[nH]cc2Nc2ccnc3ccccc23)nc1 [GW694077],0
13,COc1ccc(CNC(=O)NC2CCN(c3ccnc(Nc4ccc(F)cc4)n3)CC2)cc1 [GSK1379788],0
14,COc1cc(Nc2nccc(-c3c(-c4cccc(NC(=O)c5c(F)cccc5F)c4)nn4ncccc34)n2)cc(OC)c1OC [GSK327238],96.9
15,CCCCc1nn2ncccc2c1-c1ccnc(Nc2ccc(N3CCN(C)CC3)cc2)n1 [GW684941],95
16,CC(C)c1nc(-c2cccc(NS(=O)(=O)c3c(F)cccc3F)c2F)c(-c2ccnc(Nc3ccc(N4CCOCC4)nc3)n2)s1 [GSK2008607],98.8
17,NCCCC(NC(=O)c1cc(Br)c(-c2ccnc3[nH]ccc23)s1)c1ccccc1.O=C(O)C(F)(F)F.O=C(O)C(F)(F)F (centres unmarked) [GSK1287544],2
18,CN(C)S(=O)(=O)c1cc(-c2ccc3nccc(-c4cccc(S(N)(=O)=O)c4)c3c2)cnc1N [GSK1669921],7
